In the supplement of paper PMC10849652:
Targets with a hit are over-represented here; the source holds about 7,900 in all. About 0.6% of all pairs of compound and target were hits.

The targets below were run with CC[C@H](C)[C@@H](C(=O)N[C@@H]([C@@H](C)O)C(=O)N[C@@H](CC(C)C)C(=O)[C@]1(CO1)C)NC(=O)[C@H]([C@@H](C)CC)N(C)C(=O)C [epoxomicin] (assay: log2 fold change, soluble protein after heating vs DMSO (PISA); higher = thermal stabilisation; K562 cells, 10 uM, 30 min; active = over 0.2 and 3.5 SD of the protein, either way, in both replicates (recomputed)).
Method in brief: (§1)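 For each measurement, 10 μM compound was applied for 30 min to K562 cells at 2×10^6 cells/mL. Aliquots were heated for 3 min across 48°C-58°C, pooled, and extracted in PBS with 0.5% NP-40 at 4°C; the supernatant after 21,000xg for 90 min was soluble protein. This was quantified by TMTpro 16plex LC-MS/MS with channel sums equalised, and thermal stability was reported relative to control samples from duplicates, on a log2 fold-change scale.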

Sequence of UniProt P49116 (P49116 whole entry, looked up): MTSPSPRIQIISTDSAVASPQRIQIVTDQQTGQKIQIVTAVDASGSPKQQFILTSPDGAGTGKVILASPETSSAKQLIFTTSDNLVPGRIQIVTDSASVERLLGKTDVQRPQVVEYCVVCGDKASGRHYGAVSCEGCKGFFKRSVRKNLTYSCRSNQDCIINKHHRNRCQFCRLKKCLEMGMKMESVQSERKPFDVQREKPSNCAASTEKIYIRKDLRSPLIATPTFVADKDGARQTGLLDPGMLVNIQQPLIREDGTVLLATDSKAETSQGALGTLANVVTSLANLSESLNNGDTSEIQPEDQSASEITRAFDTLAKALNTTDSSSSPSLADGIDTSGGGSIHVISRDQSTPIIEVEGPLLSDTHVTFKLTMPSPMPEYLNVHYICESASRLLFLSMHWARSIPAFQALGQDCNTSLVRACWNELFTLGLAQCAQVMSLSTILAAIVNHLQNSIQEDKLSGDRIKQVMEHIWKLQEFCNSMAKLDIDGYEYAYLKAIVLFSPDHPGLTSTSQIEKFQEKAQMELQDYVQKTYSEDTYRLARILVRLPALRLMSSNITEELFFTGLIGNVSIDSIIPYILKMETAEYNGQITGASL
Sequence of UniProt O15460 (O15460 whole entry, looked up): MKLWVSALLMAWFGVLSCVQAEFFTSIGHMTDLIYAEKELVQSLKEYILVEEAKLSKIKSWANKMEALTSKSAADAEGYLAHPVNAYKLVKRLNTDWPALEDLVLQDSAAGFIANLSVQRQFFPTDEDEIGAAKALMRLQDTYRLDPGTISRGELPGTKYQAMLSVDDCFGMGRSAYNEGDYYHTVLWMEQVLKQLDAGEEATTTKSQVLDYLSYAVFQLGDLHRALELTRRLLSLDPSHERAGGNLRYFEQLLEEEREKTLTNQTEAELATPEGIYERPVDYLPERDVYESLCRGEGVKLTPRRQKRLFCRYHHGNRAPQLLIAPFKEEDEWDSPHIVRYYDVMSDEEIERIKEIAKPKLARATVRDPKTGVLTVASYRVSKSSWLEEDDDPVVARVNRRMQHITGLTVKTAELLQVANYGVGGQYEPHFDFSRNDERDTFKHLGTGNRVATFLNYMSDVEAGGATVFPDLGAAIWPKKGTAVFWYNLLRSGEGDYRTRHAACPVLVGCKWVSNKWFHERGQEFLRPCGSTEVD
Sequence of UniProt Q9Y2X3 (Q9Y2X3 whole entry, looked up): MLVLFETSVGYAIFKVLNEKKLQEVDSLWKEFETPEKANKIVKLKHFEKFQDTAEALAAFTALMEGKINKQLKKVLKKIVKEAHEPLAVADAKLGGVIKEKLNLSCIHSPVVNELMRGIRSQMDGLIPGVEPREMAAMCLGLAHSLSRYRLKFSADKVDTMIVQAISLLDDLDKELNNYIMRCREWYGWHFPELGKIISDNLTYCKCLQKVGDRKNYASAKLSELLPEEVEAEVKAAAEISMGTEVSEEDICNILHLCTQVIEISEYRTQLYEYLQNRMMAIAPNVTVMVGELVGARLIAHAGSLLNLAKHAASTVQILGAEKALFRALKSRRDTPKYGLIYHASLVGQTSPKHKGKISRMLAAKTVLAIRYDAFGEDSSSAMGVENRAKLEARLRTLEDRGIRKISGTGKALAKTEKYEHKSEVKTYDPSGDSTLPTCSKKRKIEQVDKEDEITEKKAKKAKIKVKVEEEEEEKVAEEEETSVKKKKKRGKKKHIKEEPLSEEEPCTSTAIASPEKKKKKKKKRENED
Sequence of UniProt O14950 (O14950 whole entry, looked up): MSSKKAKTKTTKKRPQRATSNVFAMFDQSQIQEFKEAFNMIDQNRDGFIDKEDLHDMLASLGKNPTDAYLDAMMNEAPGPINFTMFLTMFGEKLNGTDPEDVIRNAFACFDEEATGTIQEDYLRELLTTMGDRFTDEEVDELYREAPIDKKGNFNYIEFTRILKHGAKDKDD
Sequence of UniProt Q9BUK6 (Q9BUK6 whole entry, looked up): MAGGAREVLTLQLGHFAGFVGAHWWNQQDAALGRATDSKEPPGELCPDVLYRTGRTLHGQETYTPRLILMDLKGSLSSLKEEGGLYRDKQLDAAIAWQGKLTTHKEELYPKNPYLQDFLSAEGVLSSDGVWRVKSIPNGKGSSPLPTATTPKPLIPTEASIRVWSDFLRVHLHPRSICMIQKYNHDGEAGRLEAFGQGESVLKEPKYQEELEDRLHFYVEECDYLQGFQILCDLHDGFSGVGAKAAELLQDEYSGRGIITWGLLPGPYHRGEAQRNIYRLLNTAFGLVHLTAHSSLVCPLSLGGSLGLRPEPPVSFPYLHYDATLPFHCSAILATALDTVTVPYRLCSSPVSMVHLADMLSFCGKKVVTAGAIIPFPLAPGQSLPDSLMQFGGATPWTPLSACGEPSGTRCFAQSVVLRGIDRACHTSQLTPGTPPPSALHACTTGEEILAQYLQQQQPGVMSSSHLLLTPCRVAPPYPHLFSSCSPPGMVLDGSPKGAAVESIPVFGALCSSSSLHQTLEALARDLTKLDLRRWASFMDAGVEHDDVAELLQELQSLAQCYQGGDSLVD
Sequence of UniProt P68402 (P68402 whole entry, looked up): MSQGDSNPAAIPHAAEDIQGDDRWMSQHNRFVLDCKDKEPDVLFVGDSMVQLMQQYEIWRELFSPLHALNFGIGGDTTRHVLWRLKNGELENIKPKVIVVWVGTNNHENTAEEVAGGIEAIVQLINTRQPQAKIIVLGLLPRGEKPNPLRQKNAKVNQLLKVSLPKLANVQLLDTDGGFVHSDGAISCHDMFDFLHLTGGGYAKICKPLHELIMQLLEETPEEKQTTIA
Sequence of UniProt O60551 (O60551 whole entry, looked up): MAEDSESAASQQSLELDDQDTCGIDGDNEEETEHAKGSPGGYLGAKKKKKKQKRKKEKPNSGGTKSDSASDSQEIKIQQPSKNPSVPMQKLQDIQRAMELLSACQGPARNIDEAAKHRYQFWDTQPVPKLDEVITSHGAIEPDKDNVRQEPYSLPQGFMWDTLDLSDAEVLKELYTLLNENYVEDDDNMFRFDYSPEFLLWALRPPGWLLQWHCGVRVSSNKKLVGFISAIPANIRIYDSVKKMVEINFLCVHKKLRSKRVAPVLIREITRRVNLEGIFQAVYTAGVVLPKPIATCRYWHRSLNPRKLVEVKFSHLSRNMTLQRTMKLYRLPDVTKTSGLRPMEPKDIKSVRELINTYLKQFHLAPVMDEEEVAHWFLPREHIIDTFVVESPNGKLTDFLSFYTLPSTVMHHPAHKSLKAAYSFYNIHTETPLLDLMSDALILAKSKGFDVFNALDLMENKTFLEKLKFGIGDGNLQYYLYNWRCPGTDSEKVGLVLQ
Sequence of UniProt Q9NRP0 (Q9NRP0 whole entry, looked up): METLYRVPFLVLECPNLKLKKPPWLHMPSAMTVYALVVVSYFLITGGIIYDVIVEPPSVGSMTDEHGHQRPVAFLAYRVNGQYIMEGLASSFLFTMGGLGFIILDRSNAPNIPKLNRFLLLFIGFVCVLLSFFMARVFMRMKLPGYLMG
Sequence of UniProt Q9UI09 (Q9UI09 whole entry, looked up): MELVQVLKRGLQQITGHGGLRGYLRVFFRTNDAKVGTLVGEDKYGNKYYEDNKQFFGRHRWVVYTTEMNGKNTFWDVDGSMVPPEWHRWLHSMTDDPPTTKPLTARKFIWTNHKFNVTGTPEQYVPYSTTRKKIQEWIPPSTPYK
Sequence of UniProt Q96PU5 (Q96PU5 whole entry, looked up): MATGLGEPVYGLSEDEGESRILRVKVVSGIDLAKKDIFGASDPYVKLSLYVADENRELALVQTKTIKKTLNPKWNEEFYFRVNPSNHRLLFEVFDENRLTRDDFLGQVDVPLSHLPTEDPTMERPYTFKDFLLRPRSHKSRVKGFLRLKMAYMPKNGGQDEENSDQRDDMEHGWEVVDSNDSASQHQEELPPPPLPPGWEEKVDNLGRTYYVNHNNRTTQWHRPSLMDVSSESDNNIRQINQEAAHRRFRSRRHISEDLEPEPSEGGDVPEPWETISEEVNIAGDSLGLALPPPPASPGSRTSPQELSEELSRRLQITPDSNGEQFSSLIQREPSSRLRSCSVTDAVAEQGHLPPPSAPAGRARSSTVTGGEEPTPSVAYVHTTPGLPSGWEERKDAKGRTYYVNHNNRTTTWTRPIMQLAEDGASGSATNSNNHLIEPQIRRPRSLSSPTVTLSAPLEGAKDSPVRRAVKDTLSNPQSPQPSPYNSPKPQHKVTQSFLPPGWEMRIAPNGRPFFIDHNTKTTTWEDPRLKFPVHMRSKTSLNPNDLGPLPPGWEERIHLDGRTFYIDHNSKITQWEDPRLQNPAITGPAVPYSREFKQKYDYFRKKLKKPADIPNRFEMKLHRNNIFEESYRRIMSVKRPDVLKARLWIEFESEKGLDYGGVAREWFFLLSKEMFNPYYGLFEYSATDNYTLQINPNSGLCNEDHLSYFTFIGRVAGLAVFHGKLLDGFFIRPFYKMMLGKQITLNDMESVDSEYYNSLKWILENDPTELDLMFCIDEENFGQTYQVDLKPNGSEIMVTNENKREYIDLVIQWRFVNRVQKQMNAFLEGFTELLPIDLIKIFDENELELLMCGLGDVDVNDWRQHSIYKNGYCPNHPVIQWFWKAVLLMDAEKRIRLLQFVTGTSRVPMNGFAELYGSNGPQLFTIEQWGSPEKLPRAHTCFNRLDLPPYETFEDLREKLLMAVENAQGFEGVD
Sequence of UniProt Q9NWU1 (Q9NWU1 whole entry, looked up): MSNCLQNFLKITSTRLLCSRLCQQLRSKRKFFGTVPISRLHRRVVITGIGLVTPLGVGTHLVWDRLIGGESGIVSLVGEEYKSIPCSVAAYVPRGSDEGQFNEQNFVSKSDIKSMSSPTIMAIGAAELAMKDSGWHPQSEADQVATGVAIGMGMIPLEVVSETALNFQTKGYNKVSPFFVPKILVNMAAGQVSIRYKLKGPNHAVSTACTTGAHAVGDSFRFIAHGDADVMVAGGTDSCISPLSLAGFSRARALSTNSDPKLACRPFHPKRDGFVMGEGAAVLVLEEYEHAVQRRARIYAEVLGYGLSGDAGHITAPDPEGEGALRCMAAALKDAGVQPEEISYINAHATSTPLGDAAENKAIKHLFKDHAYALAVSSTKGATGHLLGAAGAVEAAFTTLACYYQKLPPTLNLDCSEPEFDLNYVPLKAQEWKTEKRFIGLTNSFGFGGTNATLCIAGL

log2 fold change, inactive:
MRPS5 (UniProt P82675) 0.077
NMT2 (UniProt O60551) 0.01
NEDD4L (UniProt Q96PU5) 0.012
NR2C2 isoform 2 (UniProt P49116) 0.036
P4HA2 (UniProt O15460) -0.257
OSTC (UniProt Q9NRP0) -0.073
NFATC2 (UniProt Q13469) -0.001
PAFAH1B2 (UniProt P68402) 0.102
NA, A0A0B4J2A0 0.11
OXSM (UniProt Q9NWU1) 0.018
NDUFA12 (UniProt Q9UI09) 0.046
NOP58 (UniProt Q9Y2X3) -0.263
MSTO1 (UniProt Q9BUK6) 0.044
MRPS27 isoform 2 (UniProt Q92552) 0.052
MYL12B (UniProt O14950) 0.052

These targets were tested with CCn1c(C(=O)N(C2CC2)C2CC2)cc2c3c(ncn3C)c(Nc3cc(C)n(C)n3)nc21 in the same assay as above.
Method in brief: as §1

log2 fold change, inactive:
NELFB isoform 2 (UniProt Q8WX92) -0.057
MRPL50 (UniProt Q8N5N7) -0.005
MRPL46 (UniProt Q9H2W6) 0.075
NOP56 (UniProt O00567) -0.006
MTHFS (UniProt P49914) 0.031
MKNK1 (UniProt Q9BUB5) -0.023
NMNAT1 (UniProt Q9HAN9) -0.06
MT-ATP6 (UniProt P00846) -0.053
NFATC3 (UniProt Q12968) 0.065
NELFA (UniProt Q9H3P2) -0.105
OSTM1 (UniProt Q86WC4) -0.12
NDUFS8 (UniProt O00217) -0.003
MITD1 (UniProt Q8WV92) 0.117
NFX1 (UniProt Q12986) 0.029
NBN (UniProt O60934) -0.038
NDUFS7 (UniProt O75251) -0.009
NA, A0A096LPI6 0.042
NSMCE2 (UniProt Q96MF7) 0.025
NIPSNAP2 (UniProt O75323) 0.009
MRPS10 (UniProt P82664) -0.021
NNT (UniProt Q13423) -0.018
NEU1 (UniProt Q99519) -0.04
NOL11 (UniProt Q9H8H0) -0.031
MRPS25 (UniProt P82663) -0.091
MRPS5 (UniProt P82675) -0.048
NMT2 (UniProt O60551) -0.001
NEDD4L (UniProt Q96PU5) -0.015
NR2C2 isoform 2 (UniProt P49116) -0.015
P4HA2 (UniProt O15460) -0.038
OSTC (UniProt Q9NRP0) 0.006
NFATC2 (UniProt Q13469) 0.045
PAFAH1B2 (UniProt P68402) 0.018
NA, A0A0B4J2A0 -0.04
OXSM (UniProt Q9NWU1) -0.048
NDUFA12 (UniProt Q9UI09) -0.063
NOP58 (UniProt Q9Y2X3) 0.005
MSTO1 (UniProt Q9BUK6) 0.038
MRPS27 isoform 2 (UniProt Q92552) -0.033
MYL12B (UniProt O14950) -0.06
